Structures can show the parent of a compound that is named as a salt. Values without a mark were called inactive.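 The calls were made as follows: active = AUC significantly below DMSO controls by Student t-fit with adjusted P under 0.01; inactive = not significantly reduced.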
test system: Shigella flexneri; assay: growth AUC normalised to DMSO control (fraction of control); higher = less growth inhibition, active = hit call of the paper; details: 20 µM
Procedure, shortened: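 Pathogens passaged twice anaerobically were inoculated at a starting OD578 of 0.01 into pre-reduced mGAM plates with drug at 20 μM and 1% DMSO, sealed with breathable membranes. Haemophilus parainfluenzae medium was supplemented with hemin and NAD. OD578 was read hourly for 24 h, with three biological replicates. Growth-curve AUC was computed by the trapezoidal rule up to the exponential-to-stationary transition and normalised to DMSO controls on the same plate.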

SMILES	growth AUC normalised to DMSO control
CCN[C@H]1CN(CCCOC)S(=O)(=O)c2sc(S(N)(=O)=O)cc21 [Brinzolamide]	0.952
CN1CCCN=C1/C=C/c1cccs1 [Pyrantel tartrate]	0.995
CN1CCc2cccc3c2[C@H]1Cc1ccc(O)c(O)c1-3 [R(-) Apomorphine hydrochloride hemihydrate]	1
CCCCCCCN(CC)CCCC(O)c1ccc(NS(C)(=O)=O)cc1 (stereo unspecified) [Ibutilide fumarate]	0.961
Clc1ccc2c(c1)C(N1CCNCC1)=Nc1ccccc1O2 [Amoxapine]	1.01
Cc1c(OCC(F)(F)F)ccnc1C[S+]([O-])c1nc2ccccc2[nH]1 (stereo unspecified) [Lansoprazole]	1
Nc1ccc(/N=N/c2ccccc2)c(N)n1 [Phenazopyridine hydrochloride]	0.922
C[C@]12CC[C@@H]3c4ccc(O)cc4C[C@@H](CCCCCCCCC[S+]([O-])CCCC(F)(F)C(F)(F)F)[C@H]3[C@@H]1CC[C@@H]2O (stereo partly specified) [Fulvestrant]	1.09
OCCOCCN1CCN(C(c2ccccc2)c2ccc(Cl)cc2)CC1 (stereo unspecified) [Hydroxyzine dihydrochloride]	0.875 (active)
CNCCCC12CCC(c3ccccc31)c1ccccc12 [Maprotiline hydrochloride]	0.999
CC[C@H](C)C(=O)O[C@H]1C[C@H](O)C=C2C=C[C@H](C)[C@H](CC[C@@H](O)C[C@@H](O)CC(=O)O)[C@H]21 [Pravastatin]	1.08

Source: the supplement of paper PMC12350171
